Most compounds without a hit are left out; they make up all but 0.9% or so of the library.
PPARg SRC-3 ag: PPARgamma-driven SRC-3 recruitment agonism | P37231 | biochemical PPARgamma/SRC-3 coactivator recruitment assay | activation, % at 8 µM | hit rate 0.26% among 200,000 | AID 731; in the data active means activation above about 23%;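 further: 0% = DMSO and 100% = reference agonist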
SRC3 TRFRET art: TR-FRET artefact, counter-screen to PPARgamma/SRC-3 agonist assay; TR-FRET ratio at 8 µM; AID 1048; hit rate 0.39% among 99,000; PPARgamma/SRC-3 format; active compounds read high
SRC1 TRFRET art: TR-FRET artefact, counter-screen to PPARgamma/SRC-1 agonist assay; TR-FRET detection artefact counter-screen, emission ratio; active compounds read high; TR-FRET ratio at 8 µM; hit rate 0.34% among 99,000; AID 1051; in the data active means TR-FRET ratio above about 2300
SRC2 TRFRET art: flags TR-FRET format artefacts in PPARgamma SRC-2 recruitment agonist screen | TR-FRET artefact counter-screen; active compounds read high | TR-FRET ratio at 8 µM | hit rate 0.4% among 200,000 | AID 1049
PPARg SRC-2 ag: PPARgamma-driven SRC-2 recruitment agonism | P37231 | PPARgamma LBD-SRC-2 recruitment, biochemical | activation, % at 8 µM | hit rate 0.34% among 200,000; in the data active means activation above about 22%;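 further: 0% = vehicle and 100% = reference agonist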
PPARg SRC1 recr: PPARgamma-driven SRC-1 recruitment agonism; P37231; PPARgamma-SRC-1 coactivator recruitment biochemical assay; activation, % at 8 µM; hit rate 0.41% among 200,000; in the data active means activation above about 19%;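 further: 0% = DMSO and 100% = reference agonist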
PPARg SRC2 conf: human PPARgamma SRC-2 recruitment agonism, confirmation; shares compounds with PPARg SRC-3 ag; biochemical SRC-2 recruitment by PPARgamma; activation, % at 8 µM; hit rate 52% among 790; AID 1297; in the data active means activation above about 22%;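 further: 0% = vehicle alone and 100% = reference agonist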
PPARg SRC1 conf: human PPARgamma SRC-1 recruitment agonism, confirmation; shares compounds with PPARg SRC-3 ag; PPARgamma–SRC-1 coactivator recruitment biochemical assay; activation, % at 8 µM; hit rate 43% among 790; AID 1300; in the data active means activation above about 20%;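 further: 0% = vehicle wells and 100% = reference agonist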
PPARg SRC3 ag: confirmation of agonists of SRC-3 recruitment by human PPARgamma | hit rate 29% among 790 | shares compounds with PPARg SRC-3 ag | biochemical PPARgamma-SRC-3 coactivator recruitment, agonist mode | AID 1301 | activation, % at 8 µM; in the data active means activation above about 24%;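 further: 0% = vehicle wells and 100% = reference agonist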
Starred values were filed as active, the others as inactive; · = not tested or not shown. Unless noted, no stated cut-off is given here; in the data, active means TR-FRET ratio above about 2000; inactive means the rest.

SMILES | PPARg SRC-3 ag | SRC3 TRFRET art | SRC1 TRFRET art | SRC2 TRFRET art | PPARg SRC-2 ag | PPARg SRC1 recr | others
Brc1ccc(C=Nc2ccc(Nc3ccccc3)cc2)s1 | 2 | 1732 | 1838 | 1648 | 29* | 9
O=C1c2ccccc2C(=O)N1c1cccc(-c2csc(Nc3ccc4c(c3)OCO4)n2)c1 | 12 | 1746 | 2024 | 1630 | 26* | 19 | PPARg SRC2 conf=14;PPARg SRC1 conf=12;PPARg SRC3 ag=8
Cc1ccc2sc(N(CCCN(C)C)C(=O)CN3C(=O)c4ccccc4C3=O)nc2c1C | 4 | 1665 | 1985 | 1693 | 8 | 1
Cc1nc(N2CCN(S(=O)(=O)c3ccccc3C#N)CC2)c2c(-c3cccs3)csc2n1 | -1 | 2725* | 2227 | 1511 | -1 | 0
C=CCn1c(NC(C)c2cc(Cl)ccc2O)nc2ccccc21 (configuration not stated) | 28* | · | · | 1650 | 27* | 41* | PPARg SRC2 conf=19;PPARg SRC1 conf=32*;PPARg SRC3 ag=31*
COc1ccc(N)c2c1C(=O)c1ccccc1C2=O | 27* | 2262* | 2519* | 1893 | 34* | 23* | PPARg SRC2 conf=25*;PPARg SRC1 conf=23*;PPARg SRC3 ag=20
CC(C)c1ccccc1-n1c(SCC(=O)N2CCc3ccccc3C2)nc2ccccc2c1=O | 2 | 1635 | 1834 | 1633 | 10 | 3
COc1cccc(N/C(N)=N/c2nc(CSc3ccccn3)cc(=O)[nH]2)c1 | 3 | 1524 | 1915 | 1675 | 1 | 6
CNC(=S)N1N=C(c2ccccc2)CC1c1ccccc1Cl (configuration not stated) | 12 | 2267* | 2109 | 1821 | 14 | 13
COC(=O)c1cc(Br)c(=O)n(-c2nccs2)c1 | 74* | · | · | 2990* | 57* | 37* | PPARg SRC2 conf=22*;PPARg SRC1 conf=10;PPARg SRC3 ag=16
CN1CCN(C(=O)C2=C[C@@H](c3ccccc3)C[C@@H](OCCCCO)O2)CC1 | -4 | 1653 | 1797 | 1579 | 11 | 3
Oc1ccc(Br)cc1C=Nc1cccn2cc(-c3ccccc3)nc12 | 11 | 1820 | 1670 | 1895 | 23* | 19 | PPARg SRC2 conf=17;PPARg SRC1 conf=16;PPARg SRC3 ag=14
CCOC(=O)c1sc(=NC(=O)c2ccccc2)n(C)c1C | 6 | 2902* | 2795* | 2392* | 8 | 3
O=[N+]([O-])c1cc(CN2CCCC2)ccc1Sc1ccc(Cl)cc1 | 0 | 1379 | 1770 | 1451 | 0 | -3
Cc1ccc(/C=C(\C#N)C(=O)N2CCCC2)c(C)c1 | 1 | 1287 | 1476 | 1319 | -1 | 0
CCn1c(=S)ccc2ccc(OC)cc21 | 40* | · | · | 2084* | 39* | 21* | PPARg SRC2 conf=9;PPARg SRC1 conf=4;PPARg SRC3 ag=6
O=C(Nc1nc2c(s1)COc1ccccc1-2)c1cccs1 | 15 | · | · | 2118* | 27* | 19 | PPARg SRC2 conf=41*;PPARg SRC1 conf=32*;PPARg SRC3 ag=28*
CCS(=O)(=O)Nc1ccc(-c2nnc(SCC(=O)c3ccc(NC(C)=O)c(OC)c3)o2)cc1 | 57* | · | · | 1680 | 5 | 31* | PPARg SRC2 conf=8;PPARg SRC1 conf=-1;PPARg SRC3 ag=7
COc1ccc(C2CC(c3ccccc3)=NN2C(=O)COC(=O)c2ccc(Cl)nc2)cc1 (configuration not stated) | 0 | 1806 | 1893 | 1555 | 2 | 13
COc1ccc(OCC(=O)Nc2cccc3cccnc23)cc1 | 8 | 1536 | 2429* | 1763 | 11 | 2
Cc1nc(N2CCCCC2)c2c(-c3cccs3)csc2n1 | 10 | 1885 | 2176 | 1665 | 4 | 11
O=C(/C(Cl)=C/Nc1ccc(Br)cn1)C(F)(F)F | -1 | 1409 | 1710 | 1718 | 6 | 0
COc1ccc(-c2ccc(SCC(=O)c3cccs3)nn2)cc1 | 4 | 2137* | 2310 | 1638 | 14 | -6
CC(C)Cc1nc2sc3c(NCc4ccco4)ncnc3c2c2c1COC(C)(C)C2 | 2 | · | · | 4130* | 106* | 4
CN(C)c1ccc(N/C=C/C(=O)C(C)(C)C)cc1 | 70* | · | · | 2723* | 81* | 13 | PPARg SRC2 conf=7;PPARg SRC1 conf=10;PPARg SRC3 ag=7
N#Cc1c(N)nc2c3c(sc(=N)c2c1N)NC(=O)CC3c1ccccc1 (configuration not stated) | 26* | · | · | 2053* | 20 | 27* | PPARg SRC2 conf=5;PPARg SRC1 conf=5;PPARg SRC3 ag=8
COC(=O)c1nnn(-c2ccccc2)c1N | 1 | · | · | 1453 | 1 | -1
